Results reported in PubChem BioAssay (EPA / NIEHS).
The source made the active and inactive calls. How the source made its calls: active means hit-call score of the fitted dose curve at least 0.9, where 1 is the maximum; inactive means score below 0.9.

Columns and labels:
Settings in all cases: mRNA level, 48 h; actives raise or lower the signal
[1] = read-out: Glutamate-cysteine ligase catalytic (GCLC), GCLC (gene 2729); test: LTEA_HepaRG_GCLC: Life Technologies and Expression Analysis (LTEA) Assay for Glutamate-cysteine ligase catalytic (GCLC) using HepaRG (AID 2283498)
In short: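 Oxidative-stress marker GCLC is measured as mRNA change in human HepaRG liver cells after 48 h chemical treatment in 0.5% DMSO, eight concentrations from 100 uM. Activity is fitted bidirectionally against vehicle.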

[2] = read-out: growth arrest and DNA damage 45 (GADD45G), GADD45G (gene 10912); test: LTEA_HepaRG_GADD45G: Life Technologies and Expression Analysis (LTEA) Assay for growth arrest and DNA damage 45 (GADD45G) using HepaRG (AID 2283499)
In short: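 GADD45G transcript level by qRT-PCR (housekeeping-normalized: ACTB, GAPDH, POLR2A) after 48 h chemical treatment of a single HepaRG lot in serum-free induction medium; eight-point half-log series up to 100 uM in 0.5% DMSO, duplicates, up- or down-regulation scored.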

[3] = read-out: Glutamate-cysteine ligase regulatory (GCLM), GCLM (gene 2730); test: LTEA_HepaRG_GCLM: Life Technologies and Expression Analysis (LTEA) Assay for Glutamate-cysteine ligase regulatory (GCLM) using HepaRG (AID 2283500)
In short: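 GCLM expression quantified by qRT-PCR, normalized to three housekeeping genes, after 48 h chemical treatment of HepaRG cells in duplicate at 8 concentrations (top 100 uM, half-log steps, 0.5% DMSO). Changes fitted both directions against vehicle.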

[4] = read-out: Glutathione S-transferase M3 (GSTM3), GSTM3 (gene 2947); test: LTEA_HepaRG_GSTM3: Life Technologies and Expression Analysis (LTEA) Assay for Glutathione S-transferase M3 (GSTM3) using HepaRG (AID 2283501)
In short: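 GSTM3 transcript levels came from Fluidigm TaqMan qRT-PCR normalized to three housekeeping genes, fitted in both directions against DMSO. HepaRG cultures received chemicals for 48 h in serum-free induction medium (0.5% DMSO), 8 half-log concentrations up to 100 uM, duplicate.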

[5] = read-out: Heat shock 70 kDa protein 1 (HSPA1A), gene 3303; test: LTEA_HepaRG_HSPA1A: Life Technologies and Expression Analysis (LTEA) Assay for Heat shock 70 kDa protein 1 (HSPA1A) using HepaRG (AID 2283502)
In short: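 HSPA1A expression measured by qRT-PCR with ACTB/GAPDH/POLR2A normalization; curves fitted in both directions relative to DMSO vehicle. Exposure: 48 h in HepaRG cells, duplicate 8-point half-log series from 100 uM, 0.5% DMSO, serum-free induction medium.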

[6] = read-out: Hypoxia-inducible factor 1-alpha (Homo sapiens) (UniProt Q16665); test: LTEA_HepaRG_HIF1A: Life Technologies and Expression Analysis (LTEA) Assay for Hypoxia-inducible factor 1 (HIF1A) Trancription factor using HepaRG (AID 2283503)
In short: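 HIF1A transcript level read by qRT-PCR (ACTB, GAPDH, POLR2A normalization) after 48 h chemical exposure of HepaRG cultures. Eight half-log concentrations, top 100 uM, 0.5% DMSO vehicle, duplicates; bidirectional curve fit against DMSO baseline.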

[7] = read-out: 3-Hydroxy-3-Methylglutaryl-CoA Synthase 2 (HMGCS2), HMGCS2 (gene 3158); test: LTEA_HepaRG_HMGCS2: Life Technologies and Expression Analysis (LTEA) Assay for 3-Hydroxy-3-Methylglutaryl-CoA Synthase 2 (HMGCS2) using HepaRG (AID 2283504)
In short: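 Readout is HMGCS2 transcript by qRT-PCR, housekeeping-normalised (ACTB/GAPDH/POLR2A) and fitted bidirectionally against 0.5% DMSO. Differentiated HepaRG cells received chemicals 48 h, duplicate wells, eight half-log concentrations topping at 100 uM.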

HGF (gene 3082) = test: LTEA_HepaRG_HGF: Life Technologies and Expression Analysis (LTEA) Assay for Hepatocyte Growth Facto (HGF) using HepaRG (AID 2283505)
In short: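 HGF transcript was quantified by TaqMan qRT-PCR against three housekeeping genes after 48 h treatment of HepaRG cells. Exposure ran in duplicate over eight half-log steps topping at 100 uM in 0.5% DMSO vehicle.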

[8] = read-out: Insulin Like Growth Factor 1 (IGF1), IGF1 (gene 3479); test: LTEA_HepaRG_IGF1: Life Technologies and Expression Analysis (LTEA) Assay for Insulin Like Growth Factor 1 (IGF1) using HepaRG (AID 2283506)
In short: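 Expression measured by TaqMan qRT-PCR on a Fluidigm array, with three housekeeping genes for normalisation, after 48 h treatment of HepaRG cells. Top concentration 100 uM with half-log steps, 0.5% DMSO vehicle, bidirectional fit.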

[9] = read-out: Intercellular Adhesion Molecule 1 (ICAM1), ICAM1 (gene 3383); test: LTEA_HepaRG_ICAM1: Life Technologies and Expression Analysis (LTEA) Assay for Intercellular Adhesion Molecule 1 (ICAM1) using HepaRG (AID 2283507)
In short: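 ICAM1 transcript levels measured by qRT-PCR, normalized to three housekeeping genes (ACTB, GAPDH, POLR2A), after 48 h chemical exposure of HepaRG cells. Duplicate eight-point half-log series from 100 uM in 0.5% DMSO; gain or loss fitted against vehicle.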

Measured: AC50

Hypoxia-inducible factor 1-alpha (Homo sapiens), sequence (Q16665 whole entry, looked up): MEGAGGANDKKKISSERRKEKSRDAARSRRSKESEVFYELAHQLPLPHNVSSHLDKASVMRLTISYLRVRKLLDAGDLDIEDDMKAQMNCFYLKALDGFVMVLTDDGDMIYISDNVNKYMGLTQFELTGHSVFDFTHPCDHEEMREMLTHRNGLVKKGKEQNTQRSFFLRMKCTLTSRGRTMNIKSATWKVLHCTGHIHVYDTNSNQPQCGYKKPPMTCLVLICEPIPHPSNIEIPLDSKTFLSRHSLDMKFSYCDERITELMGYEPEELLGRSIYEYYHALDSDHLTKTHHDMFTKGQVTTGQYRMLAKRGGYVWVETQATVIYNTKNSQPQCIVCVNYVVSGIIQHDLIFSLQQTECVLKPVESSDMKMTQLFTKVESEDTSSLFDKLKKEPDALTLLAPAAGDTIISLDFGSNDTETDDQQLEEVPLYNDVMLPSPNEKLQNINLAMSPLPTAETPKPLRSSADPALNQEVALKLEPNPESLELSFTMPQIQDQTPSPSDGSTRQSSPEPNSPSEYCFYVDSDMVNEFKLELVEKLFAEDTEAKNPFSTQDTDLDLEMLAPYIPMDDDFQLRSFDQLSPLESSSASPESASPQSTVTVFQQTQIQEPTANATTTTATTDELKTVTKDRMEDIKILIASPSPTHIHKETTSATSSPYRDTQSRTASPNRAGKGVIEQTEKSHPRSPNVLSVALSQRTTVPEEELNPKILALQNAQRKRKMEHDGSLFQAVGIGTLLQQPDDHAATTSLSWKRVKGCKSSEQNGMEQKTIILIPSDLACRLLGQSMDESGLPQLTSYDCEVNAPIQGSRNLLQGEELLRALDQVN

Clc1cc(Cl)c(Cl)cc1Cl
inactive: all assays above

Cc1ccc(N(C)C)cc1
inactive: all assays above

Nc1ccc2c(c1)C(=O)c1ccccc1C2=O
active: [2] 3.17 µM | [3] 10.1 µM | [7] 16.5 µM
inactive: all other assays above

COc1ccc(S(=O)(=O)N2C(=O)[C@@](c3ccccc3OC)(N3C[C@H](O)C[C@H]3C(=O)N(C)C)c3cc(Cl)ccc32)c(OC)c1
active: [1] 13 µM | [2] 16.5 µM | [3] 78.6 µM | [4] 19.5 µM | [5] 83 µM | [6] 69.1 µM | [7] 15.8 µM | HGF (gene 3082) 85.5 µM | [8] 81.9 µM | [9] 21.6 µM

CNCc1cc(F)ccc1Oc1ccc(Cl)c(Cl)c1
active: [5] 78.4 µM | [7] 88.6 µM | HGF (gene 3082) 86.6 µM | [8] 89.4 µM | [9] 79.2 µM
inactive: all other assays above

CCOC(=O)CCC(=O)OCC
active: [4] 83.4 µM | [5] 88.6 µM
inactive: all other assays above

Cc1cccc([N+](=O)[O-])c1C
inactive: all assays above

CCCCCCCCCCO
inactive: all assays above

Cc1cccc(C)c1O
inactive: all assays above

Cc1c(C(=O)O)c(O)cc2c1C(=O)c1c(O)c([C@@H]3O[C@H](CO)[C@@H](O)[C@H](O)[C@H]3O)c(O)c(O)c1C2=O
inactive: all assays above

c1cc(-c2ccncc2)ccn1
inactive: all assays above

CN[C@H]1CC[C@@H](c2ccc(Cl)c(Cl)c2)c2ccc(S(N)(=O)=O)cc21
active: [2] 71.1 µM | [5] 72.1 µM | [7] 50 µM | [8] 87.7 µM | [9] 74.8 µM
inactive: [1] | [3] | [4] | [6] | HGF (gene 3082)

NCCO
inactive: all assays above

CCc1c(C(=O)NN2CCCCC2)nn(-c2ccc(Cl)cc2Cl)c1-c1ccc(Br)cc1
inactive: [4]
active: [1] 50 µM | [2] 41.6 µM | [3] 50 µM | [5] 86.3 µM | [6] 86.6 µM | [7] 23.7 µM | HGF (gene 3082) 90.4 µM | [8] 50 µM | [9] 26.6 µM

CC(C)(C)c1cc(O)c(C(C)(C)C)cc1O
active: [4] 50 µM | [6] 78.5 µM | [7] 78.2 µM | [8] 82.4 µM | [9] 50 µM
inactive: [1] | [2] | [3] | [5] | HGF (gene 3082)

CCCCCCCCCCCCCO
inactive: all assays above

O=C(N[C@@H](Cc1ccccc1)[C@@H](O)C(=O)N1C[C@@H](O)[C@@H](O)C1)c1cc2cc(Cl)ccc2[nH]1
active: [7] 89 µM
inactive: all other assays above

CC(=O)Oc1ccccc1C(=O)O
not listed: [6]
inactive: all other assays above

Oc1ccc2c(c1)OC[C@@H](N1CCC(O)(c3ccc(F)cc3)CC1)[C@H]2O
inactive: all assays above

Cc1ccc(C)c(C)c1
inactive: all assays above

Cc1ccc(C(C)C)c(O)c1
inactive: all assays above

C[C@]12C=CC(=O)C=C1CC[C@@H]1[C@@H]2C(=O)C[C@@]2(C)[C@H]1CC[C@]2(O)C(=O)CO
not listed: [2]
inactive: all other assays above
